Measurements from PubChem BioAssay AID493168 (National Center for Advancing Translational Sciences (NCATS), 2011).
Results filed as inconclusive are left out. Activity calls are given as the source filed them. Calls come from the whole dose curve; as a rule, active = well fitted inhibition curve with a large enough effect; inconclusive = small, poorly fitted or top-dose-only effect, or effect the other way; inactive = flat fitted curve, though single readings scatter.

Target: Ubiquitin carboxyl-terminal hydrolase 2 (Homo sapiens) (UniProt O75604)
Experiment: Confirmation Assay for Inhibitors of Ubiquitin-specific Protease USP2a Using CHOP2 as the Reporter; note: nearly all actives have a fitted effect of over 55% in size;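 for activity change, negative = inhibition: plate controls were DMSO wells for no effect and full inhibition by NEM control for full effect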
Conditions: USP2 core, Ub-CHOP2 coupled reporter fluorescence; series mostly up to 38.3 µM; activity change, negative = inhibition: at the top concentration
Procedure, shortened: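 USP2 core (10 nM final) was preincubated with compound for 30 min at RT in Tris-HCl pH 8.0, CaCl2, beta-mercaptoethanol, CHAPS. Ub-CHOP2 and reporter substrate (25 nM final each) were added, and fluorescence (Ex 485/Em 531 nm) was read after 60 min.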
Potency is the fitted concentration of half-maximal effect.

Sequence of Ubiquitin carboxyl-terminal hydrolase 2 (Homo sapiens) (O75604 whole entry, looked up): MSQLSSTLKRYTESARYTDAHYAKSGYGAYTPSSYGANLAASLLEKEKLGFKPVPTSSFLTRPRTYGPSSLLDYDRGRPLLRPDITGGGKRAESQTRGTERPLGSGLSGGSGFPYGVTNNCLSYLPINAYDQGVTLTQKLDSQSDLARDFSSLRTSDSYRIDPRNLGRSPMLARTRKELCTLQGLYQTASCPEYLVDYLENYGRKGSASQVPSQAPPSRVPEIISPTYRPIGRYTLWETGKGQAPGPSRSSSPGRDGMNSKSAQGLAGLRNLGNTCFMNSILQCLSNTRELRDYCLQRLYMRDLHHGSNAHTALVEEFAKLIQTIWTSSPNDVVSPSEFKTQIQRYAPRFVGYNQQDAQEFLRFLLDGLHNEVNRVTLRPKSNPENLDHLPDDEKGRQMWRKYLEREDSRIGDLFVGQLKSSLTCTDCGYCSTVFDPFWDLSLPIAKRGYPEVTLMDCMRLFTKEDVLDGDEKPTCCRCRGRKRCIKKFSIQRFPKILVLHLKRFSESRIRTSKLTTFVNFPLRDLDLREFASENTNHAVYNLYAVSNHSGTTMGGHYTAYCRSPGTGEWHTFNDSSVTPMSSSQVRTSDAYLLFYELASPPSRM

Question: How did the “activity change, negative = inhibition” value turn out when `O=C(CCCN1C(=O)c2ccccc2C1=O)NC1=NCCS1` was run?
Answer: The value was 3.31% (inactive).

Question: Which “activity change, negative = inhibition” value does the source give for `Cc1nc(N(C)C)c2sc(=S)n(C)c2n1` here?
Answer: Its value is 0.888% (inactive).

Question: With `Cc1ccc2oc(=O)c3cnn(CC(=O)NCCCOC(C)C)c3c2c1` as the compound, how does the “activity change, negative = inhibition” value read?
Answer: The value was 3.71% (inactive).

Question: `Cc1cccc(Nc2nc(NCc3ccco3)c3ccccc3n2)c1` was tested. Which “activity change, negative = inhibition” value did it give?
Answer: Its value is -6.47% (inactive).

Question: `CNc1nc(OCCNC(=O)Nc2ccccc2)nc(N2CCOCC2)n1` was tested. Which “activity change, negative = inhibition” value did it give?
Answer: The value was -0.528% (inactive).

Question: `O=C(COC(=O)c1ccc(NS(=O)(=O)c2cccs2)cc1)Nc1nc2c(F)c(F)c(F)cc2s1` was tested. Which Potency did it give?
Answer: The Potency was 6.56 µM (active).

Question: With `C/C(Cn1nnc2ccccc21)=N\OC(=O)c1ccccc1C` as the compound, how does the “activity change, negative = inhibition” value read?
Answer: The value was 5.51% (inactive).

Question: For `CCC(C)(C(=O)NC1CCCCC1)N(C(=O)C1CCC(=O)N1)c1ccccc1` (stereo not drawn), which “activity change, negative = inhibition” value is on record?
Answer: Its value is -1.54% (inactive).

Question: How did the Potency turn out when `Cc1ccc(C2=NC(=O)/C(=C/c3cc(O)c(O)c(Br)c3)S2)cc1` was run?
Answer: The Potency was 7.36 µM (active).

Question: With `CC1CCN(CC(O)COc2cccc(F)c2)CC1` (stereo not drawn) as the compound, how does the “activity change, negative = inhibition” value read?
Answer: The value was 2.47% (inactive).

Question: How did the “activity change, negative = inhibition” value turn out when `O=[N+]([O-])c1c(NCCO)cc(N2CCN(Cc3ccc4c(c3)OCO4)CC2)c2nonc12` was run?
Answer: Its value is 0.18% (inactive).

Question: Which “activity change, negative = inhibition” value does the source give for `CCOC(=O)c1[nH]c2ccc(OC)cc2c1NC(=O)CCN1CCCC(C)C1` (stereo not drawn) here?
Answer: The value was -2.89% (inactive).

Question: Which “activity change, negative = inhibition” value does the source give for `O=C1CS/C(=C/C(=O)c2ccccc2)N1` here?
Answer: Its value is 3.74% (inactive).

Question: `O=C(O)/C=C/c1ccc(S(=O)(=O)Nc2ccccc2C(=O)Nc2ccc(F)cc2)cc1` was tested. Which “activity change, negative = inhibition” value did it give?
Answer: The value was 1.87% (inactive).

Question: For `O=C(O)CC1(CC(=O)Nc2ccc3ccccc3c2)CCCCC1`, which “activity change, negative = inhibition” value is on record?
Answer: The value was 4.41% (inactive).

Question: For `O=C(OCc1nc2ccccc2[n+]([O-])c1C(=O)c1ccccc1)c1cccs1`, which “activity change, negative = inhibition” value is on record?
Answer: The value was -4.32% (inactive).

Question: `CCCC(=O)Nc1ccc(N2CCN(C(=O)c3cc4ccccc4o3)CC2)cc1` was tested. Which “activity change, negative = inhibition” value did it give?
Answer: Its value is 4.98% (inactive).

Question: With `Cc1nc(NC(C)C)c2cnn(CCc3ccccc3)c2n1` as the compound, how does the “activity change, negative = inhibition” value read?
Answer: The value was -3.81% (inactive).
